Assay results taken from PMC7862700, “An all-to-all approach to the identification of sequence-specific readers for epigenetic DNA modifications on cytosine”.

Tests used:
Assay in all cases: DAPPL (digital affinity profiling via proximity ligation, sequencing); 10 mM Tris-HCl pH 7.5, 50 mM NaCl, 1 mM DTT, 4% glycerol, room temperature, 30 min; GST-TFs on glutathione beads, 16-mer random dsDNA library, 0.1% formaldehyde crosslink after washing; high values mean tight binding
Settings in all cases: protein: recombinant; tags: N-terminal GST; dsDNA, one strand shown
FLI1 = molecular target: T1, FLI1 (Homo sapiens, UniProt Q01543 1-452)
T1 sequence: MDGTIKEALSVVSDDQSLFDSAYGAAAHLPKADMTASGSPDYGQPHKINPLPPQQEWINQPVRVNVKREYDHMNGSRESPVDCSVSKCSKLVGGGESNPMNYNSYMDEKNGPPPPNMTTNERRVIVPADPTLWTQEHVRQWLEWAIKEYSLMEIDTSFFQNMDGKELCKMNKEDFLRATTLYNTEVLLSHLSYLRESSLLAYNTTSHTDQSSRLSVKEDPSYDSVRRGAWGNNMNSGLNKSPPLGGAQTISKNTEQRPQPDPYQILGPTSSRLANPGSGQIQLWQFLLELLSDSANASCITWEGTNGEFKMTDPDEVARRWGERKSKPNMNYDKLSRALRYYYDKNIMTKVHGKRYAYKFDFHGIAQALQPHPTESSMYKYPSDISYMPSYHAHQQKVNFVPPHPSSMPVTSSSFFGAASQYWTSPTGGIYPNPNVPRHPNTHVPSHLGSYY
Outline: (§1)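 A tag-only sample was pooled with DNA-barcoded human transcription factors that had been expressed in yeast as GST fusions and captured on glutathione beads. The pools were incubated for 30 min at room temperature with 200 nmole of a random double-stranded 16-mer DNA library in Tris/NaCl/DTT/glycerol buffer, then washed, crosslinked with 0.1% formaldehyde, proximity-ligated (BsaI/T4 ligase, 1 h, 37 °C), PCR-amplified and sequenced on an Illumina NextSeq500. Binding signal is each hexamer's read frequency for a factor divided by its frequency for the tag-only sample.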

ELK1 = molecular target: T2, ELK1 (Homo sapiens, UniProt P19419 1-428)
T2 sequence: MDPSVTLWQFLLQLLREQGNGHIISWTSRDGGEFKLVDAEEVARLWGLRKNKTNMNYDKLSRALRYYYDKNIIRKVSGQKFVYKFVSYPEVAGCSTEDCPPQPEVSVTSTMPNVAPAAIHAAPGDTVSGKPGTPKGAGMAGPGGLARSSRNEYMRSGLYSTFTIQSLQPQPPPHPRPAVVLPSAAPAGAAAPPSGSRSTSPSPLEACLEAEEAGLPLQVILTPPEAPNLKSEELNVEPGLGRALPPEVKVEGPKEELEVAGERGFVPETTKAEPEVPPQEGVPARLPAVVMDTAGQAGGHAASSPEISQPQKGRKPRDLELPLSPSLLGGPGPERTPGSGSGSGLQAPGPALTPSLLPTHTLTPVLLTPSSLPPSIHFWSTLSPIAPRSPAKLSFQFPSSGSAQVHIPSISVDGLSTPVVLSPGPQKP
Outline: as §1

GABPA = molecular target: T3, GABPA (Homo sapiens, UniProt Q06546 1-454)
T3 sequence: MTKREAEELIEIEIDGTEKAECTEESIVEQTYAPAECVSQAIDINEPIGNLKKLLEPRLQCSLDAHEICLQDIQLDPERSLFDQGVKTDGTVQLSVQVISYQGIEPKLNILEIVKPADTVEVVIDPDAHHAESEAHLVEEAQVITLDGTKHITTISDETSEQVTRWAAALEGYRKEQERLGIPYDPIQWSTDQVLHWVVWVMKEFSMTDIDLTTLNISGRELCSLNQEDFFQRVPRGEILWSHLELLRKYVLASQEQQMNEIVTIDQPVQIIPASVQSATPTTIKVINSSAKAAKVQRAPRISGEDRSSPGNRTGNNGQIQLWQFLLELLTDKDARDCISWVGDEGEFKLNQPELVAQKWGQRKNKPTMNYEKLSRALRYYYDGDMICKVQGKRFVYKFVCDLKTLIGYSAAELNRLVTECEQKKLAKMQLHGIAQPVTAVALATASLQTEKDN
Outline: as §1

ERG = molecular target: T4, ERG (Homo sapiens, UniProt P11308 1-479)
T4 sequence: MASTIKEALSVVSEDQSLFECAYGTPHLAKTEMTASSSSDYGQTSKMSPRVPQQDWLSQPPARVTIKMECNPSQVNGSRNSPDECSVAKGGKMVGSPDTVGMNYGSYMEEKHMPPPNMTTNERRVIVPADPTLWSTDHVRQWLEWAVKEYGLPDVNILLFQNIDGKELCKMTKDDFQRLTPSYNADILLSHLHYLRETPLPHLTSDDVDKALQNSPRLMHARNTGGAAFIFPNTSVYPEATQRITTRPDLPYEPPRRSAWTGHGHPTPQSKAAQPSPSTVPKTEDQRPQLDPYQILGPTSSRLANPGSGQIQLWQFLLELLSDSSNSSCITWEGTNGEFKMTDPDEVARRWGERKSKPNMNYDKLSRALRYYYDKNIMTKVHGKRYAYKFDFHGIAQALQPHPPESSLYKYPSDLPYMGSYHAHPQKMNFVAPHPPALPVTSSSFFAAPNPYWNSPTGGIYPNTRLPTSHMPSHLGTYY
Outline: as §1

ELF1 = ELF1 (Homo sapiens, UniProt P32519 1-619)
Outline: as §1

EHF = molecular target: T5, EHF (Homo sapiens, UniProt Q9NZC4 1-300)
T5 sequence: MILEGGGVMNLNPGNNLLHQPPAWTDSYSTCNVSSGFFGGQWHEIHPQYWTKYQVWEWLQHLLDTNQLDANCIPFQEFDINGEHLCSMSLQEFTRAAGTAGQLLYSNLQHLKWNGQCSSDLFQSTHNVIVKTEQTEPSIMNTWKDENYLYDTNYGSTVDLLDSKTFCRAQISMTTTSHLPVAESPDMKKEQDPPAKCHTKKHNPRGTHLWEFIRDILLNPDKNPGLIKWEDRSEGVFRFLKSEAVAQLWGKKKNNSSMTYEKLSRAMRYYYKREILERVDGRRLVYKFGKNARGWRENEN
Outline: as §1

SPI1 = SPI1 (Homo sapiens, UniProt P17947 1-270)
Outline: as §1

SPIB = SPIB (Homo sapiens, UniProt Q01892 1-262)
Outline: as §1

ELK3 = molecular target: T6, ELK3 (Homo sapiens, UniProt P41970 1-407)
T6 sequence: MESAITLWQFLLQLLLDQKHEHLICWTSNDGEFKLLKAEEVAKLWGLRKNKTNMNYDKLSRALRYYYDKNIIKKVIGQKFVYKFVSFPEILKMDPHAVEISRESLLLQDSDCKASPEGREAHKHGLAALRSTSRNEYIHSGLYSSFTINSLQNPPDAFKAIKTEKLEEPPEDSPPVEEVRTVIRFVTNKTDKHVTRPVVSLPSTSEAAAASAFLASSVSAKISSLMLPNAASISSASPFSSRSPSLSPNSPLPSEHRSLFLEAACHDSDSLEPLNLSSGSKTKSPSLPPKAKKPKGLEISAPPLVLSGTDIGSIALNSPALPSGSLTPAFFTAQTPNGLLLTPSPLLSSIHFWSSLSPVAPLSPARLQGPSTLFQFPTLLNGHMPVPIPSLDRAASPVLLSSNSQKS
Outline: as §1

Sequence of ELF1 (P32519 whole entry): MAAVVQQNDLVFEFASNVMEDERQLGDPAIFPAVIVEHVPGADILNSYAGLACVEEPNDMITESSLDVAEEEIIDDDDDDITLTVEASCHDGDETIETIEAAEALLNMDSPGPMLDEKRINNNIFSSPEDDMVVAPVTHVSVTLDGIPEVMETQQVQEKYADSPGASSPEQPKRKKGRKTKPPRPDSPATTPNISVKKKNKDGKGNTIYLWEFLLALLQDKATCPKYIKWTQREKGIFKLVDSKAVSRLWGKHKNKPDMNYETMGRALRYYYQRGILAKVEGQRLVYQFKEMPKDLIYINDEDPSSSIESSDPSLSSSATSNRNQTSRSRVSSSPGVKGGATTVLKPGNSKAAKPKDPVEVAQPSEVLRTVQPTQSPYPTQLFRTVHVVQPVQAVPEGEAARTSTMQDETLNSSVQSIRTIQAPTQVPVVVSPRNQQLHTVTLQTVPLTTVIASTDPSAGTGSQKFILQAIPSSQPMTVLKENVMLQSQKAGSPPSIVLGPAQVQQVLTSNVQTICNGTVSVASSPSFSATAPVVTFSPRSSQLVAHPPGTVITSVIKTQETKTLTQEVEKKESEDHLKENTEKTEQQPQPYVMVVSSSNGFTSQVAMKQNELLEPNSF
Sequence of SPIB (Q01892 whole entry): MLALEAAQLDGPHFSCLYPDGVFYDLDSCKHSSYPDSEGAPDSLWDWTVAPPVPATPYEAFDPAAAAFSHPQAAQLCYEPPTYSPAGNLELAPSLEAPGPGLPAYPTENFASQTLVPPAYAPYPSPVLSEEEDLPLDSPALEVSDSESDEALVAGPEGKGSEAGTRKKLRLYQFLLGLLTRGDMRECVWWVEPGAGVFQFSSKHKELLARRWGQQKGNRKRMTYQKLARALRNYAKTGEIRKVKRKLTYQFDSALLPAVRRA

Sequence: TTTCCG
- binding signal (FLI1): 3.86 fold enrichment (6-mer frequency, TF over GST control)
- binding signal (ELK1): 3.68 fold enrichment (6-mer frequency, TF over GST control)
- binding signal (GABPA): 3.28 fold enrichment (6-mer frequency, TF over GST control)
- binding signal (ERG): 4.93 fold enrichment (6-mer frequency, TF over GST control)
- binding signal (ELF1): 3.41 fold enrichment (6-mer frequency, TF over GST control)
- binding signal (EHF): 3.75 fold enrichment (6-mer frequency, TF over GST control)
- binding signal (SPI1): 3.47 fold enrichment (6-mer frequency, TF over GST control)
- binding signal (SPIB): 3.89 fold enrichment (6-mer frequency, TF over GST control)
- binding signal (ELK3): 4.01 fold enrichment (6-mer frequency, TF over GST control)
